The values below come from paper PMC7862700, “An all-to-all approach to the identification of sequence-specific readers for epigenetic DNA modifications on cytosine”.

What all share (experiment): DAPPL (digital affinity profiling via proximity ligation, sequencing); 10 mM Tris-HCl pH 7.5, 50 mM NaCl, 1 mM DTT, 4% glycerol, room temperature, 30 min; GST-TFs on glutathione beads, 16-mer random dsDNA library, 0.1% formaldehyde crosslink after washing; high values mean tight binding
Assay [1] addresses T1, FLI1 (Homo sapiens, UniProt Q01543 1-452).
T1 sequence: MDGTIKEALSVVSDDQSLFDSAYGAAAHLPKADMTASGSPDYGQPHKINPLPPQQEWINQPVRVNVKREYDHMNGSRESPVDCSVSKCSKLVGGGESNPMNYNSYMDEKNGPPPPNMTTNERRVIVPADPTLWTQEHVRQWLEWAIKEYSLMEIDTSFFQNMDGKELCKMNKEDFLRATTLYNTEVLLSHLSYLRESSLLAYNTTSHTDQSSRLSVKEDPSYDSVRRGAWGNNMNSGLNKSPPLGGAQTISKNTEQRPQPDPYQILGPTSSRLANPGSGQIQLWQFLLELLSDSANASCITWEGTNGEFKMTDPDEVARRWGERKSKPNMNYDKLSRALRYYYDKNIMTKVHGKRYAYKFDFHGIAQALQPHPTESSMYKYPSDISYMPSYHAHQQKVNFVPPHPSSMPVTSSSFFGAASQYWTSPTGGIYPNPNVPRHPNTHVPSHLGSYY
The conditions noted are these: protein: recombinant; tags: N-terminal GST; dsDNA, one strand shown. The essentials:
(§1)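 Beads coated with glutathione captured GST-fused human transcription factors that had been expressed in yeast, and the factors were then given DNA barcodes and pooled with a tag-only sample. The pools were incubated with 200 nmole of a random double-stranded 16-mer DNA library in Tris/NaCl/DTT/glycerol buffer for 30 min at room temperature, washed, crosslinked with 0.1% formaldehyde and proximity-ligated with BsaI/T4 ligase at 37 °C for 1 h. PCR amplification and Illumina NextSeq500 sequencing came last. Binding signal is each hexamer's read frequency for a factor divided by its frequency for the tag-only sample.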

Assay [2] concerns the target T2, ELK1 (Homo sapiens, UniProt P19419 1-428).
T2 sequence: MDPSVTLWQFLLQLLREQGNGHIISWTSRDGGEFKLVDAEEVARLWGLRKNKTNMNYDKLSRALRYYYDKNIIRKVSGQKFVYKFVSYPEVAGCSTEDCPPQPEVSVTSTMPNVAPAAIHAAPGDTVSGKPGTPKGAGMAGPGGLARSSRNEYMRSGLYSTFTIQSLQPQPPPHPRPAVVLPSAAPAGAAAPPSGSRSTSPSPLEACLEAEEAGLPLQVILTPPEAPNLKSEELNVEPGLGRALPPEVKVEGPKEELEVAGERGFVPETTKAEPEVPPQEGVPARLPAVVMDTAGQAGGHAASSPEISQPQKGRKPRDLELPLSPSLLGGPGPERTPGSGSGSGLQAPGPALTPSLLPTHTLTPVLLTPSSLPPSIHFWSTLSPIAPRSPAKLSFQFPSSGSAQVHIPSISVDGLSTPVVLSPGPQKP
As to conditions: protein: recombinant; tags: N-terminal GST; dsDNA, one strand shown. The essentials: as §1

Assay [3] concerns the target T3, GABPA (Homo sapiens, UniProt Q06546 1-454).
T3 sequence: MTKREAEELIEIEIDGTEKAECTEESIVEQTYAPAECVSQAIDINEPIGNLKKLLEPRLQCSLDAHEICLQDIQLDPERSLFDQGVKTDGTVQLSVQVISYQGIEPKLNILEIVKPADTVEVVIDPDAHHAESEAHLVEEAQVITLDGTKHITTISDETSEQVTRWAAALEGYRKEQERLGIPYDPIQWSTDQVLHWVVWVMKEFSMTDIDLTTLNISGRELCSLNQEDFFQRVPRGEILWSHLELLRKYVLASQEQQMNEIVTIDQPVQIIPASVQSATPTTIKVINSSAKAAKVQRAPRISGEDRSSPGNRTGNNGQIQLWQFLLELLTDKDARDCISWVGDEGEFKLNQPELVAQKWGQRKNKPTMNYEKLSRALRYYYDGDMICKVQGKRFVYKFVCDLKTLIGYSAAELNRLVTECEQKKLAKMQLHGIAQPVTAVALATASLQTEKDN
The conditions noted are these: protein: recombinant; tags: N-terminal GST; dsDNA, one strand shown. The method in brief: as §1

The target of assay [4] is T4, ERG (Homo sapiens, UniProt P11308 1-479).
T4 sequence: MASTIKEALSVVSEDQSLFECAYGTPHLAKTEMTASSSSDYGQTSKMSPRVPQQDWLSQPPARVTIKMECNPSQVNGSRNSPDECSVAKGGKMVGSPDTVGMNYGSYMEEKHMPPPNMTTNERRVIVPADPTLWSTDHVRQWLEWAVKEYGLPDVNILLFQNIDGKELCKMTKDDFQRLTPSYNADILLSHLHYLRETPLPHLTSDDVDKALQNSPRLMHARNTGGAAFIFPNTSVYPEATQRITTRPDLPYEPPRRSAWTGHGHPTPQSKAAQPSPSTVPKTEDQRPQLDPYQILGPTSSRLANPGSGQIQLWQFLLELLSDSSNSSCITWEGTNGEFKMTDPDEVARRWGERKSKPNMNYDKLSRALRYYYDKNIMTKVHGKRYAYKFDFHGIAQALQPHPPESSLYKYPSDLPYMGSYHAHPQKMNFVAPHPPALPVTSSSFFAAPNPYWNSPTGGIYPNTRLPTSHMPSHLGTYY
As to conditions: protein: recombinant; tags: N-terminal GST; dsDNA, one strand shown. The method in brief:
as §1

Assay [5] deals with ELF1 (Homo sapiens, UniProt P32519 1-619). The conditions noted are these: protein: recombinant; tags: N-terminal GST; dsDNA, one strand shown. The method in brief: as §1
The target of assay [6] is T5, EHF (Homo sapiens, UniProt Q9NZC4 1-300).
T5 sequence: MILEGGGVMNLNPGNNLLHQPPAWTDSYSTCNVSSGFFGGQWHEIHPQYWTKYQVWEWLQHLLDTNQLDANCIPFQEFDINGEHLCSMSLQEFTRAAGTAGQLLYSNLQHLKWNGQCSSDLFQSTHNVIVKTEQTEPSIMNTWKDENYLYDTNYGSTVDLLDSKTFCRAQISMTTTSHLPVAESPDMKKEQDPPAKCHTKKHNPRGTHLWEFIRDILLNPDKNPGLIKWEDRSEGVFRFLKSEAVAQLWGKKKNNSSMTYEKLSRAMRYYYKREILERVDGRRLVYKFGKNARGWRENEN
As to conditions: protein: recombinant; tags: N-terminal GST; dsDNA, one strand shown. The method in brief: as §1

Assay [7] deals with SPI1 (Homo sapiens, UniProt P17947 1-270). The conditions noted are these: protein: recombinant; tags: N-terminal GST; dsDNA, one strand shown. The method in brief: as §1
The target of assay [8] is T6, ELK3 (Homo sapiens, UniProt P41970 1-407).
T6 sequence: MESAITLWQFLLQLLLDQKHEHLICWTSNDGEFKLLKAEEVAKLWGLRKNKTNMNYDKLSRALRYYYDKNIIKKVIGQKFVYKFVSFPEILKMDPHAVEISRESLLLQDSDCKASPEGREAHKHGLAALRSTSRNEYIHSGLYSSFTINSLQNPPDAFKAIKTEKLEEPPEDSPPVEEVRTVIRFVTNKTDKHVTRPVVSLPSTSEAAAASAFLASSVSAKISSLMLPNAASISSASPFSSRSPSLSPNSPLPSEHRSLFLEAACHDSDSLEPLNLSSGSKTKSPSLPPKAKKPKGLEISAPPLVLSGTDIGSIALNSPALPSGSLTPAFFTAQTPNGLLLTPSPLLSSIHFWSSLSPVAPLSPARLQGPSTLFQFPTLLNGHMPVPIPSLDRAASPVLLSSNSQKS
The conditions noted are these: protein: recombinant; tags: N-terminal GST; dsDNA, one strand shown. The method in brief:
as §1

Assay [9] deals with ETV5 (Homo sapiens, UniProt P41161 1-510). As to conditions: protein: recombinant; tags: N-terminal GST; dsDNA, one strand shown. The essentials:
as §1

Assay [10] deals with HSF1 (Homo sapiens, UniProt Q00613 1-529). As to conditions: protein: recombinant; tags: N-terminal GST; chain copies: 3; dsDNA, one strand shown. The method in brief:
as §1

Assay [11] concerns the target T7, SPIC (Homo sapiens, UniProt Q8N5J4 1-248).
T7 sequence: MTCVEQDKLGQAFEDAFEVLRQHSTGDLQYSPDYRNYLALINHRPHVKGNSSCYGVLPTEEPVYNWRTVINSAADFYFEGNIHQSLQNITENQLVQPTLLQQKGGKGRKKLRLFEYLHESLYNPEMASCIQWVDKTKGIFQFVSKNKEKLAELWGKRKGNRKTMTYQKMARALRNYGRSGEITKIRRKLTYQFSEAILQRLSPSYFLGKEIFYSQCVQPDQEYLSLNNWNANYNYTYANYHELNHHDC
As to conditions: protein: recombinant; tags: N-terminal GST; dsDNA, one strand shown. The method in brief:
as §1

Assay [12] has as its target ELF4 (Homo sapiens, UniProt Q99607 1-663). The conditions noted are these: protein: recombinant; tags: N-terminal GST; dsDNA, one strand shown. The essentials: as §1
Assay [13] concerns the target T8, ELK4 (Homo sapiens, UniProt P28324-2 1-405).
T8 sequence: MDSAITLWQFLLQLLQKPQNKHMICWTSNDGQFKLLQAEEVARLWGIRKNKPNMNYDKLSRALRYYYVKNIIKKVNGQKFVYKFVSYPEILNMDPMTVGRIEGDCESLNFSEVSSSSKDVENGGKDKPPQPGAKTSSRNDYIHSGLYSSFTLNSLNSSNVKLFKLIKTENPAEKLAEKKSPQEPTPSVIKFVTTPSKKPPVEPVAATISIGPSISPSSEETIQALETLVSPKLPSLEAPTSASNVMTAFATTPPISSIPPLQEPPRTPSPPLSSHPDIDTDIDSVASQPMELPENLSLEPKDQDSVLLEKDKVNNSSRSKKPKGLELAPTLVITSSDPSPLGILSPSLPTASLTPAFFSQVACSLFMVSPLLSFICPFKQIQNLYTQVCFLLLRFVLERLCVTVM
The conditions noted are these: protein: recombinant; tags: N-terminal GST; dsDNA, one strand shown. The essentials:
as §1

Assay [14] deals with T9, ELF3 (Homo sapiens, UniProt P78545 1-371).
T9 sequence: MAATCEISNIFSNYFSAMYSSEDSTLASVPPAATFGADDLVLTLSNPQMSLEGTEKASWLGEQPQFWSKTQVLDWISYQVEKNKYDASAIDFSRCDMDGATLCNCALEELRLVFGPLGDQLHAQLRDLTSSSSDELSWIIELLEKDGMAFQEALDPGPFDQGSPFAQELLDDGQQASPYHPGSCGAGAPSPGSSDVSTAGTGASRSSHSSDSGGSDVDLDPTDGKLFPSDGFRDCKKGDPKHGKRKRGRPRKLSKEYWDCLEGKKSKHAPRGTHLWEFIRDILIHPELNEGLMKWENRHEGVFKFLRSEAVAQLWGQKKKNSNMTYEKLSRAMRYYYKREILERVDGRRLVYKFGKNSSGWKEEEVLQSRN
As to conditions: protein: recombinant; tags: N-terminal GST; dsDNA, one strand shown. The method in brief: as §1

In assay [15] the target is CRX (Homo sapiens, UniProt O43186 1-299). The conditions noted are these: protein: recombinant; tags: N-terminal GST; dsDNA, one strand shown. The method in brief:
as §1

HSF1, sequence (Q00613 whole entry): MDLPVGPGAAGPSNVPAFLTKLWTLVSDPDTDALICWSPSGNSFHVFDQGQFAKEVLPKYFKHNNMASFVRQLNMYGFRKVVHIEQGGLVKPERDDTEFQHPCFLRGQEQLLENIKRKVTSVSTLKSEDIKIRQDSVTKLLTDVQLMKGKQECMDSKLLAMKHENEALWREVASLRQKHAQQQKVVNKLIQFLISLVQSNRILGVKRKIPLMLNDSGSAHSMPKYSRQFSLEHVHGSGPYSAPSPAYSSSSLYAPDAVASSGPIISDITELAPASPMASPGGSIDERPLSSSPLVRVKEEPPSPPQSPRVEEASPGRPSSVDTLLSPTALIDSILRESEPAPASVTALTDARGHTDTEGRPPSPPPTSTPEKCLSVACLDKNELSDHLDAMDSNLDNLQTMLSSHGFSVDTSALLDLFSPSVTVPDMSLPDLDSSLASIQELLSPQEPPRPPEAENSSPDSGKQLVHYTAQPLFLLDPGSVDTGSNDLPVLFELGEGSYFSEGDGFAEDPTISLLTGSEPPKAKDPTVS
ELF4, sequence (Q99607 whole entry): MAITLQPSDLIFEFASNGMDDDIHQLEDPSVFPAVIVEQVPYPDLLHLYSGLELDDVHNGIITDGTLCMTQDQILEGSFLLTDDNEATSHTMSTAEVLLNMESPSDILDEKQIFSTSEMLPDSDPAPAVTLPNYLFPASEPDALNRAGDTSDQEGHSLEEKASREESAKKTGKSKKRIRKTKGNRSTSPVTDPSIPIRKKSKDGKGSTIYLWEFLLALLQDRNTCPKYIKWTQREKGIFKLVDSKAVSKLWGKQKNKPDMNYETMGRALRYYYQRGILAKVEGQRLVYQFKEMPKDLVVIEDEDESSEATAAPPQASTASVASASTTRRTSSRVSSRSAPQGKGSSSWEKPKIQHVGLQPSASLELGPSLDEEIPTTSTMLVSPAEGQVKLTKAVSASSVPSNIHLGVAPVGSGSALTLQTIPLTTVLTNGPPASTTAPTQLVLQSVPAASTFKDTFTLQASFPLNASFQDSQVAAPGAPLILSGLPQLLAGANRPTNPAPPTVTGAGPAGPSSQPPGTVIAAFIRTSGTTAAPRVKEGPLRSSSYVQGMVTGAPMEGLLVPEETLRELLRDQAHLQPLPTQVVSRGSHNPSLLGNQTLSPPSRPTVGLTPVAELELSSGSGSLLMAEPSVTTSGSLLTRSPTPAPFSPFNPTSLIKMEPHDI
CRX, sequence (O43186 whole entry): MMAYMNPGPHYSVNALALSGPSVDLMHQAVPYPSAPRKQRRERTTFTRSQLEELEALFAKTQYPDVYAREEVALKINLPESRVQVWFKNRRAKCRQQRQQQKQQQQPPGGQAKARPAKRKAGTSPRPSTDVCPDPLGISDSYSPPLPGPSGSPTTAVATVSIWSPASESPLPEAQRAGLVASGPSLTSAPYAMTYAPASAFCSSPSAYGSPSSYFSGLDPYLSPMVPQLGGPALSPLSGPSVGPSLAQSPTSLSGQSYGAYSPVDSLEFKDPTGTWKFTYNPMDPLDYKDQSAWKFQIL
ELF1, sequence (P32519 whole entry): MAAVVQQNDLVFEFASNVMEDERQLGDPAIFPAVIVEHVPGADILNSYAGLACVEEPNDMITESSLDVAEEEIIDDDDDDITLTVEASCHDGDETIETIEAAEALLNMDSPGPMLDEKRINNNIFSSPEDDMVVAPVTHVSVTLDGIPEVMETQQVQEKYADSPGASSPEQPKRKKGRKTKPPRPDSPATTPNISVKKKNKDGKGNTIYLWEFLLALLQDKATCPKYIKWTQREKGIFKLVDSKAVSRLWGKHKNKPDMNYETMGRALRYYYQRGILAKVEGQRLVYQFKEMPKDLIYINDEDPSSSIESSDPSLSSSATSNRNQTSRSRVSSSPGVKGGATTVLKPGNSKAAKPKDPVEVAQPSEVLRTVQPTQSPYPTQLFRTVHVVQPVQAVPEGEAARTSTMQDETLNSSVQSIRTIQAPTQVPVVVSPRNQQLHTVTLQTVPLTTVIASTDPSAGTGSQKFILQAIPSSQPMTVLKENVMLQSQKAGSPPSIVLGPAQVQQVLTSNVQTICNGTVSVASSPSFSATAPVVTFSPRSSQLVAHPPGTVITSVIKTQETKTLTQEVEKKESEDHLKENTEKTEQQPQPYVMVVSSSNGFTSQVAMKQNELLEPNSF
ETV5, sequence (P41161 whole entry): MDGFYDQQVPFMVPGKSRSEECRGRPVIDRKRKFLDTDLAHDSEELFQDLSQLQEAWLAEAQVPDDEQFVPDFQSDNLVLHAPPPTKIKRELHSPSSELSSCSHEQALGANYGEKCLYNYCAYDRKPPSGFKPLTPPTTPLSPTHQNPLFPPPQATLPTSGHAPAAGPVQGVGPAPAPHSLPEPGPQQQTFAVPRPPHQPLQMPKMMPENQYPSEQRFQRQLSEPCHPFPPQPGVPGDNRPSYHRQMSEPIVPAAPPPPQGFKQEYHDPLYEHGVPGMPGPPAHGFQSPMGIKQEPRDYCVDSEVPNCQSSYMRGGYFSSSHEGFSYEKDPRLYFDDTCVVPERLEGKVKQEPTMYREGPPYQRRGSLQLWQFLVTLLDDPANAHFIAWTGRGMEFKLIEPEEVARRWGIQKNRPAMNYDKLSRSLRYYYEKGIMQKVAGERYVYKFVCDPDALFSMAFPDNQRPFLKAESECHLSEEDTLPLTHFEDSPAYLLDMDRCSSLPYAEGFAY

As to ATGAAG, the binding signal was 1.1 fold enrichment (6-mer frequency, TF over GST control) in assay [1]; 1.1 fold enrichment (6-mer frequency, TF over GST control) in assay [2]; 1.04 fold enrichment (6-mer frequency, TF over GST control) in assay [3]; 1.1 fold enrichment (6-mer frequency, TF over GST control) in assay [4]; 1.04 fold enrichment (6-mer frequency, TF over GST control) in assay [5]; 1.06 fold enrichment (6-mer frequency, TF over GST control) in assay [6]. The binding signal was 1.05 fold enrichment (6-mer frequency, TF over GST control) in [7]; 1.05 fold enrichment (6-mer frequency, TF over GST control) in assay [8]; 1.01 fold enrichment (6-mer frequency, TF over GST control) in [9]; 1.07 fold enrichment (6-mer frequency, TF over GST control) in assay [10]; 1.14 fold enrichment (6-mer frequency, TF over GST control) in assay [11]; 1.08 fold enrichment (6-mer frequency, TF over GST control) in assay [12]. Also, the binding signal in assay [13] is 1.17 fold enrichment (6-mer frequency, TF over GST control); in assay [14], 1.02 fold enrichment (6-mer frequency, TF over GST control); in assay [15], 1.04 fold enrichment (6-mer frequency, TF over GST control).
